Measured values: PubChem BioAssay AID686979 (National Center for Advancing Translational Sciences (NCATS), 2013)
Where “and” joins values, the source holds several entries; their conditions need not be identical. Equal entries are not always repeated. Out of some 420,000 compounds screened, about 50,000 (12%) were called active. About 26% were inconclusive and are not listed. The sample as a whole holds a higher share of actives than the screen did. A number with no mark means an inactive call. The call rests on the fitted dose curve; in most records, active means well fitted inhibition curve with a large enough effect; inconclusive means small, poorly fitted or top-dose-only effect; inactive means flat fitted curve, though single readings scatter.

Experiment: qHTS for Inhibitors of human tyrosyl-DNA phosphodiesterase 1 (TDP1): qHTS in cells in presence of CPT; further: nearly all actives have a fitted effect of over 55% in size
Conditions: chicken DT40 Tdp1-/-;hTDP1 cells + 20 nM CPT, ATP luminescence, 48 h; series mostly up to 46.2 µM; activity change, negative = growth inhibition: at the top concentration
Outline: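 Chicken DT40 Tdp1-/- cells stably complemented with human TDP1 were seeded at 400 cells/well in medium containing 20 nM camptothecin, exposed to pin-transferred compounds, and grown at 37 °C for at least 48 hr. Viability was read as ATP luminescence.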
On the % scale 0 is the no-effect control and ±100 the full control effect; potency means the concentration at half of the fitted maximal effect.

Row | SMILES | activity change, negative = growth inhibition [%] | Potency
1 | CSc1ncnc2c1ncn2CCCNCc1ccco1 | -10.8 | 
2 | O=C(NCCc1ccc(Cl)cc1)c1ccc2c(c1)N(Cc1ccc(F)cc1)C(=O)CS2 |  | 20.6 µM (active)
3 | Cc1cccc(CCNC(=O)Cn2ncc3c([nH]c4ccc(C)cc43)c2=O)c1 | 5.21 | 
4 | Cc1ccc(C(=O)OCC(=O)NC(=O)Cc2ccccc2)c(O)c1 | 5.48 | 
5 | CN1CCNC(=O)C1CC(=O)NCCC1=CCCCC1 (centres undefined) | -0.969 | 
6 | O=C(NC1CCCCC1)C1c2ccccc2C(=O)N1Cc1ccco1 (centres undefined) | 1.87 | 
7 | CCCN(CC(=O)Nc1ccccc1C)C(=O)c1ccc2[nH]c3c(c2c1)CC(C)CC3 (centres undefined) |  | 20.6 µM (active)
8 | CC(=O)c1cnc(SCC(=O)O)nc1C | 5.08 | 
9 | COc1ccccc1CC(=O)Nc1ccc([N+](=O)[O-])cc1OC | -27.9 | 
10 | CNC(=O)C[C@H]1C(=O)N(c2ccc(OC)cc2)C[C@@H]1Cc1ccccc1 | -26.9 | 
11 | COc1ccc(S(=O)(=O)NC(C)c2ccccc2)cc1C(=O)N1CCCCC1 (centres undefined) | -21.2 | 
12 | Cc1nc(SCC(=O)N2CCN(c3ccccc3)CC2)[nH]c(=O)c1C | -1.67 | 
13 | CCOc1ccc(N(CC(=O)NCC2CCCO2)S(=O)(=O)c2ccc(C)cc2)cc1 (centres undefined) | -25.1 | 
14 | COc1ccc(NC(=O)CC2C(=O)NC3CCCCC3N2C(=O)c2ccc(F)cc2)cc1 (centres undefined) | 3.64 | 
15 | COc1ccccc1N1CCN(C(=O)c2ccc(NC3=NC4CS(=O)(=O)CC4S3)cc2)CC1 (centres undefined) | -12.7 | 
16 | CCN(CC)S(=O)(=O)c1ccc(N2CCOCC2)c(NC(=O)c2ccc(=O)n(C)n2)c1 | -10.4 | 
17 | CCOC(=O)c1cc2c(nc1NC(=S)Nc1ccccc1)CC(C)(CC)OC2 (centres undefined) | 0.397 | 
18 | CCOC(=O)c1ccc(NC(=O)c2c(NCc3cccs3)sc3c2CCCC3)cc1 |  | 16.4 µM (active)
19 | CCOc1ccc(NC(=O)CSc2c3c(nc4ccccc24)CCCC3)cc1 |  | 16.4 µM (active)
20 | Cc1nn(-c2ccc(N3CCCCC3)nn2)c(C)c1CCC(=O)NCc1ccccc1F | -16 | 
21 | COc1cccc(CNC(C)C(=O)Nc2ccc(S(=O)(=O)N3CCCC3)cc2)c1 (centres undefined) | -18.1 | 
22 | CC1(C)Cc2c(cnn2-c2cccc(F)c2)C(NC(=O)c2cc[n+]([O-])cc2)C1 (centres undefined) | 15 | 
23 | COc1ccc(OCCC(=O)c2ccc(OC)cc2)cc1 |  | 2.59 µM (active)

Row | SMILES | activity change, negative = growth inhibition [%] | Potency
24 | CCOc1ccc(N/C=C/C(=O)c2ccccc2)cc1 | -25.2 | 
25 | CC(=O)NCC(=O)NC1CCCc2c1cnn2-c1ccccc1F (centres undefined) | -4.57 | 
26 | Cc1oc2c(c1C(=O)N1CCOCC1)C(=O)c1ccccc1C2=O |  | 2.59 µM (active)
27 | CC(C)(C)n1nnnc1C(c1ccccc1F)N1CCN(C(=O)c2ccco2)CC1 (centres undefined) | 1.87 | 
28 | COC(=O)[C@@H]1CCCN1C(=O)c1cc(COc2cccc3cccnc23)on1 | -13.8 | 
29 | Nc1ccc2c(c1)C(=Cc1cccnc1)c1ccccc1-2 | -6.16 | 
30 | Cc1ccc(-c2nc(=N)sn2Cc2ccccc2)cc1 |  | 4.47 µM (active)
31 | Cc1ccc(NC(=O)c2oc3ccccc3c2C)c([N+](=O)[O-])c1 | -17.7 | 
32 | Cc1ccc(S(=O)(=O)N(C)c2ccc(OCC(=O)OCC(=O)N(CC#N)c3ccccc3)cc2)cc1 | 4.22 | 
33 | CN(Cc1ccccc1)C(=O)c1cccc(C(=O)N(C)Cc2ccccc2)c1 | -2.28 | 
34 | Cc1cnc(-n2ncc(C(=O)N3CCN(C(C)C)CC3)c2-c2ccco2)nc1-c1ccc(F)cc1 | -0.952 | 
35 | O=C(NNS(=O)(=O)c1ccc(F)cc1)c1ccc([N+](=O)[O-])cc1Cl | -27.5 | 
36 | CCCNC(=O)c1cc(C2CCCCN2C(=O)OC)on1 (centres undefined) | -14.1 | 
37 | CCOc1ccc(-c2n[nH]c(C)c2-c2ccccn2)c(O)c1 | -18.7 | 
38 | CCOC(=O)[C@]12CCC=C1N(CCC1=CCCCC1)C(=O)[C@H](CC(=O)NCc1ccc(C)o1)C2 |  | 16.4 µM (active)
39 | O=c1[nH]c2ccc(S(=O)(=O)N3CCCC3)cc2[nH]1 | -16.4 | 
40 | O=C(NC1(C(F)(F)F)NC(=O)N(Cc2cccnc2)C1=O)c1ccccc1Cl (centres undefined) | -1.49 | 
41 | Cc1cccc(NC(=O)c2ccc(S(=O)(=O)N(C)CC3CCCO3)cc2)c1C (centres undefined) | -4.33 | 
42 | Clc1cccc[n+]1CCCC[n+]1ccccc1Cl | -12.7 | 
43 | O=C(NCC1Cc2cc(F)cc(-c3cnccn3)c2O1)C1COc2ccccc2O1 (centres undefined) | 16.4 | 
44 | Cc1ccc(-c2csc(NNC(=O)c3ccccc3)n2)cc1 |  | 4.11 µM (active)
45 | Cc1cccc(NC(=O)CSc2ncc(-c3ccccc3)[nH]2)c1C |  | 25.9 µM (active)
46 | COCC1CCCCN1C(=O)c1cc(COc2ccc(C)c(C)c2)on1 (centres undefined) |  | 20.6 µM (active)

Row | SMILES | activity change, negative = growth inhibition [%] | Potency
47 | Cc1ccc(Cl)c(OCC(=O)N2CCc3ccccc3C2)c1 | 4.91 | 
48 | CCCCNC(=O)CSc1nc2n[nH]c(C)c2c(=N)n1-c1cccc(Cl)c1C |  | 16.4 µM (active) and 11.6 µM (active)
49 | CC(=O)Oc1ccc(C(C)=O)c2c1OCCO2 | -4.02 | 
50 | CCOC(=O)Cc1csc(NC(=O)COc2ccc3c(C)cc(=O)oc3c2)n1 | -16.1 | 
51 | Cc1ccc(C)c(OCCC(=O)OCC(=O)c2ccc3c(c2)NC(=O)CO3)c1 | -8.45 | 
52 | CCN(CC)CC(=O)Nc1nn(-c2ccccc2)nc1C(N)=O | -6.91 | 
53 | O=C(Nc1ccccc1F)c1ccc(Cn2cc(Br)cn2)cc1 | -29.2 | 
54 | O=c1ccn([C@@H]2O[C@H](COP(=O)(O)OP(=O)(O)OP(=O)(O)O)[C@@H](O)[C@H]2O)c(=O)[nH]1 | -29.6 | 
55 | CC1=C(C(=O)N2CCOCC2)CC(CC(=O)NCc2cccc3ccccc23)C(=O)N1CCC1=CCCCC1 (centres undefined) | -11.8 | 
56 | CSC(=S)N/N=C/c1c[nH]c2ccccc12 |  | 0.651 µM (active)
57 | CCCC(=O)NC(=S)Nc1ccc(CN2CCOCC2)cc1 | 4.02 | 
58 | COc1cccc(NC(=O)N2CCCC2C(=O)NC2CCCCC2)c1 (centres undefined) | 6 | 
59 | Fc1ccc2[nH]c3c(N4CCN(Cc5ccc6c(c5)OCO6)CC4)ncnc3c2c1 |  | 2.31 µM (active)
60 | Nc1ncnc2nnsc12 | -10.5 | 
61 | O=C(NCCCNc1ccc([N+](=O)[O-])cc1Cl)c1ccccc1F | 6.04 | 
62 | Cc1ccc(C(=O)NC(=S)NCCN2CCOCC2)cc1 | -5.93 | 
63 | CCCC(C(=O)NC1CCCC1)N(C(=O)Cn1nnc(-c2ccc(C)o2)n1)c1cccc(O)c1 (centres undefined) | 7.3 | 
64 | O=C(CCc1ccccc1F)N1CCN(c2ccccc2)CC1 | -12.7 | 
65 | O=C1CCN(C(=S)NCCc2ccccc2)CC1 | 0.277 | 
66 | COc1ccc(-n2c(=O)[nH]c3cc(C(=O)NCCc4ccc(OC)c(OC)c4)ccc3c2=O)c(OC)c1 | -11.1 | 
67 | CCOC(=O)N1CCN(C(=O)CSc2nc(C)nc3c2c(=O)n(C)c(=O)n3C)CC1 | -4.74 | 
68 | O=C(Nc1cccc2ncccc12)c1ccc(-c2ccc(Cl)cc2Cl)o1 |  | 20.6 µM (active)
69 | O=C(Nc1ccccc1)N1CCN(Cc2ccccc2)CC1 | -15.2 | 
